Measured values as given in publication PMC12136788.
Changes are numbered by the printed parent chain. In all, about 24,000 sequences were measured (“enrichment r”: median about 0.99, highest 2% from about 3.7 on). The sample holds the highest values, similar sequences and a random draw of the others, so the mix is not that of the screen.

B1: 33328512_33328632_5828_CDS_ENSG00000198646_ENST00000359003|human|control|control (ssRNA)
RNA: GGGAGUUCUACAGUCCGACGAUCAUCUGCACCAUAUUGUUCUUCCCCUUUCUCAAGAGAGCCUGUAACUUUCUUACAUGCCUUGGUCAACAAAAUUUGGCCAAUUUUGUCCACUUUUCCUUUGCCCUUACUAGACGAGACUGGCAACAGAGGAUUGAGCAUCA
B2: chr12:95365269:95365270:-_ENSG00000184752_ENST00000327772|hu_hu|motif|central (ssRNA)
RNA: GGGAGUUCUACAGUCCGACGAUCUCAUUGUCUUUACUUGUAAGGUGUUGAAGGUGGGAUCCACUCCUGAAUCUUCUUUCGGGUGGUAGAAUAAGGUACAUAUUGUUCUGGGGUGCCAGUCACGUUGAAUUUAUGGUUCGUCCACAACAGAGGAUUGAGCAUCA
B3: chrX:106345308:106345309:+_ENSMUSG00000031246_ENSMUST00000033598|mus_mus|motif|central (ssRNA)
RNA: GGGAGUUCUACAGUCCGACGAUCUUCUCUCAUCCACUUCCGAUUCUCUUCAUUAGCUGCAAUAUCUUUUUCUUCAAAUCCGGUUUUGUUGGCUUCUAAGAAACAAAGCACAUCUUGCUGUUUCUUCUUAAUCGCCGUAGAGCCCAACAGAGGAUUGAGCAUCA
B4: 25284998_25285535_556_3pUTR_ENSMUSG00000054793_ENSMUST00000068023|mouse|control|control (ssRNA)
RNA: GGGAGUUCUACAGUCCGACGAUCCACGCUCCACACCUUGCCGUUCUCCUGGCCGCUGCUCACUCCUUUCAACUCCUUGCGAUCCCGAUACCAGCGCAGGACCGCUGCGGGGCGCGACCGCGGAACCAGGCAGCUGAGUUCCACCAACAGAGGAUUGAGCAUCA
B5: 122215373_122233679_156_5pUTR_ENSG00000114030_ENST00000344337|human|control|control (ssRNA)
RNA: GGGAGUUCUACAGUCCGACGAUCACUUUUCAGGCGAAAGUUCUCUUUUCCUGGGGUGGUCAUGAUUUCAGGCUCAAGGCAACCGAUCCCGGUGCCACCGCUGAAGUUAGCCCCUCGCUCGCCCGCCCGCCGUGCCACUCCCGCCAACAGAGGAUUGAGCAUCA
B6: 36851294_36856410_1128_CDS_ENSMUSG00000022837_ENSMUST00000023535|mouse|control|control (ssRNA)
RNA: GGGAGUUCUACAGUCCGACGAUCAUUUAGCUCCAACAUCAUCUUUGUUCGUUUAGAUCUGAAACUCCUCUGCAAGGCAAUCACAGCAGACGGAAGCUUCUUUAAUCUCUUUCUGGUCUGGAAACCUUUCCAAUAGGCUUGAAUCAACAGAGGAUUGAGCAUCA
B7: chr18:52893488:52893489:-_ENSG00000196628_ENST00000354452|hu_hu|hu_hu_hu_mus_True|48_48 (ssRNA)
RNA: GGGAGUUCUACAGUCCGACGAUCUAUUUAGACCAUUUCCGCGGAGUUAUGGCAUUUACUCAGUGCUGAUAGGUGGAAAAACUACUUGAACAGGGAUUUUUUUUUUCCUUAAUACAUGCCAAGAUUGUGUGGCUGUCAAAACAGCAACAGAGGAUUGAGCAUCA
B8: chr4:142145789:142145790:+_ENSG00000109445_ENST00000262990|hu_hu|FALSE|FALSE (ssRNA)
RNA: GGGAGUUCUACAGUCCGACGAUCACACUGUGCACAAAUUGGUAACUUCUGUACAGAAUUACAAAAGUAGCAAAAUGCUCUAUUCUUCUGCCGCCUCUGACACUUGUCACAUUCCAUUGAGGCAUUACAUGGAUGUUUAGCUAACAACAGAGGAUUGAGCAUCA
B9: chr11:101919151:101919152:-_ENSMUSG00000017314_ENSMUST00000017458|mus_mus|motif|central (ssRNA)
RNA: GGGAGUUCUACAGUCCGACGAUCAAAUGAGAUUCCUAAUAUAAUAAAUAUAUUUCUAGCAUUUGUAAUAAAUAUUCUGUCGGUUCUCCCUCCCUCCCCUUCUCUAGGAUAUGGGCACACAGUGGUUCAGGGACAAGCUUGGGCCAACAGAGGAUUGAGCAUCA
B10: chr17:56552419:56552420:-_ENSMUSG00000013236_ENSMUST00000086828|mus_mus|mus_mus_mus_hu_False|1_68 (ssRNA)
RNA: GGGAGUUCUACAGUCCGACGAUCAAAAAAUACACUAUUUAAAAAAAAUGAAAUGUCACGGGAUACAAAAAAAUAUAGAGUUUUAAAAGAAAGCUGGAUUCUGGUCCCAGCCCAGUGUCCCCAGGCUGCAGAGCGGGGCAGAGGCAACAGAGGAUUGAGCAUCA
B11: chr17:56552419:56552420:-_ENSMUSG00000013236_ENSMUST00000086828|mus_mus|mus_mus_mus_hu_False|48_68 (ssRNA)
RNA: B10 RNA with G88A, G92A, C93U, U94A, G95A, C138A, A139G, G143C
B12: chr17:56552419:56552420:-_ENSMUSG00000013236_ENSMUST00000086828|mus_mus|mus_mus_mus_hu_False|68_88 (ssRNA)
RNA: B10 RNA with U48A, G49A, A50G, U53A, G54A, U55A, C56A, C138A, A139G, G143C
B13: chr17:56552419:56552420:-_ENSMUSG00000013236_ENSMUST00000086828|mus_mus|mus_mus_mus_hu_False|1_58 (ssRNA)
RNA: B10 RNA with A67G, A68U, A69U, A71C, U73C, A74U, U75G, G77C, G79C, U81A
B14: chr17:56552419:56552420:-_ENSMUSG00000013236_ENSMUST00000086828|mus_mus|mus_mus_mus_hu_False|28_68 (ssRNA)
RNA: B10 RNA with C107U, A108U, C112A, G114A, U115A, C138A, A139G, G143C

These binders were tested against T1, UNK ZnF1-3 (human, UniProt Q9C0B0 31-174) (assay: nsRBNS (natural sequence RNA bind-n-seq); RBNS binding buffer (assumed for nsRBNS): 25 mM Tris pH 7.5, 150 mM KCl, 3 mM MgCl2, 0.01% Triton X-100, 500 ug/ml BSA, 20 U/ml SUPERase-In, 4 C; UNK is unkempt and MSI1 is Musashi-1; names of the RNAs are library labels; protein concentration not given here; high values mean tight binding).
T1 sequence: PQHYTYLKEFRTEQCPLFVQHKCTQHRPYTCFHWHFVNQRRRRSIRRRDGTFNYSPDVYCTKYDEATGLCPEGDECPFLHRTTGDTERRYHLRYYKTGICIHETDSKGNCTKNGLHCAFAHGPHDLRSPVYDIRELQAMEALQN

| Binder | binding signal [enrichment R] |
| --- | --- |
| B1 | 0.505 |
| B2 | 0.831 |
| B3 | 0.538 |
| B4 | 0.858 |
| B5 | 0.57 |
| B6 | 0.644 |
| B7 | 0.93 |
| B8 | 1.04 |
| B9 | 3.58 |
| B10 | 9.75 |
| B11 | 8.41 |
| B12 | 16.7 |
| B13 | 3.44 |
| B14 | 9.22 |
